IMPase cell inh – cell-permeable inhibitors of inositol monophosphatase (IMPase) | 120,000 tested, under 10 active | AID 901 | P97697 | CHO-M1 cells, IP1 accumulation, HTRF TR-FRET ratio | inhibition (IP1 accumulation), % at 46.1 µM; active = well fitted curve in the direction sought with a large enough effect in the signal ratio, not every such curve was filed as active; inconclusive = small, poorly fitted or top-dose-only effect, or a change in a side signal; inactive = no such curve, though single readings can be large or run the other way; the % refers to the signal ratio;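 note: cells stimulated with carbachol in lithium chloride buffer; plate controls were DMSO basal wells for no effect and reference inhibitor wells for full effect; higher means more IMPase inhibition seen as more IP1 and lower FRET ratio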
Target sequence (P97697 whole entry, looked up): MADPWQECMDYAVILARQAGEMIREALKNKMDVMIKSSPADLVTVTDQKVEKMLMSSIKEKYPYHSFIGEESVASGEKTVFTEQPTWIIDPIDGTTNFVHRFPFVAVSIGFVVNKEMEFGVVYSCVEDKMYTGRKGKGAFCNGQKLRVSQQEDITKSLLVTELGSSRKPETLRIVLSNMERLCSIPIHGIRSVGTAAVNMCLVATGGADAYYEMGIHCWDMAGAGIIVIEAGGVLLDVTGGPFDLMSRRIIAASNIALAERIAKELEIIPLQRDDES
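The IP-One HTRF competitive assay in carbachol-stimulated CHO-M1 cells quantifies cellular IP1. Compounds spanned up to 46 uM final, and activity is expressed as AC50 from concentration-response fits of the ratio and donor data.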
IMPase Li inh – membrane-permeable IMPase blocker, potentiated with lithium; CHO-M1 cells, IP1 TR-FRET (IP-One), carbachol + lithium; 0.35% of 210,000 active; Potency, µM (doses to about 59.4 µM), for the others: at the highest dose activity, negative = IMPase inhibition, usual class: inhibitors; AID 1457; active = well fitted inhibition curve with a large enough effect; inconclusive = small, poorly fitted or top-dose-only effect; inactive = no such curve, though single readings can be large or run the other way;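 note: IP1 builds up when IMPase is blocked and the TR-FRET signal falls; potency is the fitted concentration of half-maximal effect; plate controls were basal vehicle for no effect and high inhibitor control for full effect; nearly all actives have a fitted effect of over 50% in size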
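Concentration–response in CHO-M1 cells, lithium-potentiated; 30 min at 37C. IP1 detected by competitive TR-FRET after 10 min lysis at RT. Hill-fitted AC50.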
Active calls of the source: *; ? = inconclusive; nt = no result shown; [ ] = another dose, or the depositor's remark. Hits are enriched below; roughly 0.36% of the tested compounds scored in any of these assays.

SMILES	IMPase cell inh	IMPase Li inh
Cc1ccc(OCCCn2c(-c3ccc(Cl)cc3)nc3ccccc3c2=O)cc1C	-8	nt
CCCOc1ccc(C(CC(=O)O)NC(=O)c2sc3ccccc3c2Cl)cc1 (centres undefined)	nt	3.2µM*
Cc1cccc(CN2CCN(CC(=O)O)C2=O)c1	?	11µM*
Cc1nc2cnc(Oc3cccc(Cl)c3)nc2n(CCC#N)c1=O	nt	-1%
CC(=O)c1c(O)c2ccccc2n(C)c1=O	nt	-4%
COc1ccc2[nH]c(=O)c(CN(C)C(=O)c3ccncc3)cc2c1	4	20%[38.3 µM]
Cn1c(=O)c(-c2ccc(Cl)cc2)nc2cnc(Oc3ccccc3)nc21	nt	11µM*
COc1ccccc1C(=O)Nc1ccc(S(=O)(=O)Nc2ncccn2)cc1	-7	nt
Cc1noc(NS(=O)(=O)c2cccc3c(N(C)C)cccc23)c1C	-5	-12%
O=c1c2ccccc2c(-c2n[nH]c(=S)o2)nn1Cc1ccccc1	nt	-16%
Cc1nn2c3ccccc3n(Cc3ccccc3)c2nc1=O	5	3%
COC(=O)c1sc(NC(=O)c2c(F)cccc2F)c(C#N)c1C	nt	-2%
COC(=O)c1ccccc1S(=O)(=O)N1CCc2nc(-c3ccccc3)c3c(c2C1)CO[C@@H](C)C3	nt	13%
CCn1c(=S)[nH]c2c(c1=O)C(C)(C)Cc1ccccc1-2	nt	4.5µM*
COc1ccc(-c2nnc3ccc(SCC(=O)NCC4CCCO4)nn23)cc1 (centres undefined)	1[1.84 µM]	32%[38.3 µM]
CCOc1ncccc1C(=O)OCC(=O)Nc1cc(C(=O)OC)ccc1C(=O)OC	-1	-7%[38.3 µM]
CN(C)C1C(=O)C(C(N)=O)C(=O)C2(O)C(=O)C3C(=O)c4c(O)ccc(Cl)c4C(O)C3CC12 (centres undefined)	nt	10µM*
N#CCCn1c(=O)c(-c2ccccc2)nc2cnc(OCc3ccccc3)nc21	nt	11µM*
COCC(=O)N1CCC2(CC1)CN(C(=O)Nc1ccc(OC)cc1)C2	nt	3%
C=CCn1c(=NC(=O)c2cc(Cl)sc2Cl)sc2cc(S(N)(=O)=O)ccc21	nt	3%
CCc1ccc(OCC(=O)Nc2ccc(-c3nc4ccccc4o3)c(O)c2)cc1	1	5.6µM*
C=CCOc1cccc(C2C(C(=O)c3ccco3)=C(O)C(=O)N2Cc2ccncc2)c1 (centres undefined)	-17	5%[38.3 µM]
COc1ccccc1C1CC(=O)Oc2cc3c(cc21)OCO3 (centres undefined)	nt	-1%
COc1ccc(Cl)cc1-c1n[nH]c(=S)o1	?	6.3µM*
CC(=O)c1cccc(NC(=O)c2nc3ccccc3n(C)c2=O)c1	6	nt
SMILES	IMPase cell inh	IMPase Li inh
O=C(c1ccccc1)c1nnc(-c2ccncc2)o1	9	21%[38.3 µM]
O=C1C(=O)N(CCOCCO)C(c2ccccn2)/C1=C(\O)c1ccccc1 (centres undefined)	-2	nt
Cc1ccc(-c2cc(C(=O)Oc3ccccc3)c3cc(C)ccc3n2)cc1	12	nt
Cc1cc(=O)oc2cc(OCCCN3C(=O)c4ccccc4C3=O)ccc12	-3	-9%
CCc1cccc(C)c1NC(=O)CN1C(=O)c2cccc3cccc1c23	2	nt
Cc1ccc2oc(-c3cccc(NC(=O)Cc4cccs4)c3)nc2c1	4	1%[38.3 µM]
Cc1n[nH]c(=S)c2nn(-c3ccccc3)c(C)c12	?	14µM*
Cc1cccc2cc(C#N)c(SCC(=O)NCC3CCCO3)nc12 (centres undefined)	?	0%
CC(C)CCNC(=O)CC1Nc2c3ccccc3nc(=S)n2C1=O (centres undefined)	?	-22%[38.3 µM]
COC(=O)/C=C/c1cc(O)ccc1O	nt	9%
COc1cccc(-c2nc(NCCN3CCOCC3)c3ccccc3n2)c1	nt	16%
COc1ccc(C(=O)N2CCC[C@@]3(CCN(C(=O)Nc4ccccc4)C3)C2)cc1	nt	10%
COc1ccc(Oc2ncc3nc(-c4ccc(OC)cc4)c(=O)n(C)c3n2)cc1	nt	-6%
O=C(OCn1ncc(Br)c(Br)c1=O)c1c(F)cccc1F	-25	8.9µM*
COC(=O)C(C(C)=O)C1c2ccccc2C=C(C)N1C(=O)OC (centres undefined)	nt	6%
COC1=C(OC)C(=O)C(C/C=C(\C)CC/C=C(\C)CC/C=C(\C)CC/C=C(\C)CC/C=C(\C)CC/C=C(\C)CC/C=C(\C)CC/C=C(\C)CC/C=C(\C)CCC=C(C)C)=C(C)C1=O	nt	-5%
CC1CN(c2ncnc3c2oc2ccccc23)CC(C)O1 (centres undefined)	-2	8%[38.3 µM]
Cc1cccc2cc(C#N)c(SCC#N)nc12	nt	14µM*
O=C(O)CCC(=O)N1CCN(c2nc(-c3ccccc3Cl)c3cc(Br)ccc3n2)CC1	?	14µM*
CC(C)(CS)C(=O)N1CCC[C@H]1C(=O)O	1[20.6 µM]	-4%
COc1cc(OC)c([C@@H]2O[C@H](CO)[C@@H](O)[C@H](O)[C@H]2O)c(OC)c1	nt	10%
COC(=O)/C(=C1\OC(=O)C(c2ccccc2)C1=O)c1ccccc1 (centres undefined)	nt	6%
CN1CCN(c2ncc3nc(-c4cn(C)c5ccccc45)c(=O)n(Cc4cccs4)c3n2)CC1	nt	-14%
O=c1c2[nH]c3ccc(Br)cc3c2ncn1CCCn1ccnc1	-6	5.6µM*
Cc1ccccc1-c1n[nH]c(=S)o1	?	10µM*
SMILES	IMPase cell inh	IMPase Li inh
O=C1[C@@H]2C=CC=CC2=NC(=S)N1CCN1CCC(=C(c2ccc(F)cc2)c2ccc(F)cc2)CC1	3	nt
CN1CCCN([C@@H](c2ccccc2)c2ccc(Cl)cc2)CC1	15[20.6 µM]	24%
COc1ccc(NC(=O)C(Cc2c[nH]c3ccccc23)NC(=O)OC(C)(C)C)cc1 (centres undefined)	-8	nt
CC1CCCN(C(=O)CSc2cnc3ccccc3n2)C1 (centres undefined)	?	3.2µM*
COc1ccccc1-c1cc(C(=O)NC(C)C)no1	0	-9%[38.3 µM]
CC1Cc2ccccc2N1C(=O)COc1nc2ccccc2nc1N1CCOCC1 (centres undefined)	?	25µM*
CCc1cccc(C)c1NC(=O)CSc1nc2ccc(N3C(=O)c4ccccc4C3=O)cc2s1	-8	16µM*
COc1ccc(C(=O)Nc2cccc3c2C(=O)NC3=O)cc1S(=O)(=O)N1CCOCC1	-4	10µM*
O=C(NCc1ccco1)c1cc(-c2cccs2)nc2ccccc12	-20	-2%
Cc1cccc(CN2CCN(CC(=O)N3CCCC3)C2=O)c1	-8	15%[38.3 µM]
O=C(c1ccccc1)c1cc2ccccc2o1	-9	-13%[38.3 µM]
Cc1ccc(C(=O)O)cc1N1C(=O)c2cccc3cc(Br)cc(c23)C1=O	?	2.2µM*
Cc1cc(C)nc(-n2ncc3c2CC(c2ccccc2)CC3=O)n1 (centres undefined)	nt	-2%
CCOC(=O)Cn1c(=NC(=O)c2nc3ccccc3s2)sc2cc(S(N)(=O)=O)ccc21	nt	10µM*
Cc1ccc(-n2c(C)nc3oc4ccccc4c(=O)c3c2=O)cc1	-18	6.3µM*
CC(=O)N1CCC2(CCN(Cc3nccs3)CC2)CC1	nt	8%
CCN(CC)CCN1C(=O)C(O)=C(C(=O)c2cc3ccccc3o2)C1c1cccnc1 (centres undefined)	?	10µM*
COc1cc2ccccc2cc1C(=O)Nc1ccc2oc(-c3ccccc3)nc2c1	-3	nt
COc1ccc(-c2cc(C3CC3)nc3sc(C#N)c(N)c23)cc1	-19	-5%
CCOC(=O)n1ccn(C)c1=S	-7[20.6 µM]	7%
C=CCOc1cccc(C2C(C(=O)c3ccc(C)o3)=C(O)C(=O)N2Cc2ccncc2)c1 (centres undefined)	?	11µM*
Cc1n[nH]c(=S)c2nn(-c3cccc(Cl)c3)c(C)c12	-15	?
O=C(Nc1nnc(C2CC2)s1)c1cc2c(s1)CCCCCC2	1	10µM*
CCOC(=O)Cn1c(=NC(=O)CN2C(=O)CCC2=O)sc2cc(S(N)(=O)=O)ccc21	nt	-6%
CCOc1cccc(C2C(C(=O)c3cccs3)=C(O)C(=O)N2Cc2cccnc2)c1 (centres undefined)	nt	-18%

Screens deposited in PubChem BioAssay by National Center for Advancing Translational Sciences (NCATS).
